Screens: PubChem, Sanford-Burnham Center for Chemical Genomics
Rows were chosen to be rich in hits. Some 6.3% of all compounds tested hit in one or more screens of this group.
tim10-1 inh = growth inhibitors of tim10-1 mutant yeast, primary screen, luminescence, uHTS. S. cerevisiae tim10-1 ts strain growth, BacTiter-Glo, 24 h. inhibition, % at 20 µM. 330,000 tested, 2.2% active;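 active = inhibition of at least 40%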;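 also: mutant grown at 25 °C; 0% = DMSO wells with yeast and 100% = wells holding no yeast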
tim23-1 inh = growth inhibitors of tim23-1 mutant yeast, primary screen, luminescence, uHTS | S. cerevisiae tim23-1 growth, BacTiter-Glo luminescence, 24 h | inhibition, % at 20 µM | 330,000 tested, 1.3% active | AID 463212, 2010;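 active = growth inhibition of the mutant yeast at or above 50%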;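 also: temperature-sensitive mutant grown at 25 °C; plate controls were DMSO-treated mutant yeast for no effect and medium wells lacking yeast for full effect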
TIM10 inh = growth inhibitors of isogenic TIM10 control yeast, primary screen, counter-screen for tim10-1 yeast inhibitor project, luminescence, uHTS; S. cerevisiae TIM10 strain growth, BacTiter-Glo luminescence, 24 h; inhibition, % at 10 µM; 330,000 tested, 1.4% active; AID 463195, 2010;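 active = inhibition of 40% or more at the single tested concentration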;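 also: wild-type TIM10 isogenic control strain grown at permissive 25 °C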
Mdm2 MdmX PPI = inhibitors of human Mdm2-MdmX association, primary screen, cell-based, luminescence, split luciferase, SaOS-2, uHTS; Protein Mdm4 (Homo sapiens) + E3 ubiquitin-protein ligase Mdm2 (Homo sapiens), …; AID 485346, 2010; 330,000 tested, 3% active; SaOS-2 split-luciferase Mdm2/MdmX complementation; inhibition, % at 8 µM;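 active = inhibition of at least 50% at 8 µM in the primary screen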
MPTP inh = mitochondrial permeability transition pore inhibitors, primary screen, biochemical, isolated mouse mitochondria, absorbance | AID 602449, 2012 | inhibition, % at 10 µM | Ca2+ swelling absorbance, 30 min | 360,000 tested, 1.4% active;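 active = inhibition of 50% or more, scaled per plate between neutral and stimulator controls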;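 also: 0% = DMSO wells given calcium and 100% = 1 mM EGTA wells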
tim10-1 confirm = growth inhibitors of tim10-1 mutant yeast, confirmation, single concentration, luminescence, S. cerevisiae; shares compounds with tim10-1 inh; S. cerevisiae tim10-1 ts strain growth, BacTiter-Glo, 24 h; inhibition, % at 20 µM; 7,400 tested, 56% active; AID 463213, 2010;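 active = inhibition of yeast growth at or above a set limit in either of two repeat tests at 20 µM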;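 also: tim10-1 mutant grown at permissive 25 °C to find synthetic lethal compounds; 0% = DMSO yeast wells and 100% = medium wells without yeast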
tim10 confirm = growth inhibitors of wild-type TIM10 yeast, confirmation, counter-screen for tim10-1 synthetic lethality project, single concentration, luminescence, S. cerevisiae | shares compounds with TIM10 inh | S. cerevisiae tim10 strain growth, BacTiter-Glo luminescence, 24 h | inhibition, % at 10 µM | 4,600 tested, 63% active | AID 463215, 2010;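 active = inhibition of yeast growth at or above a set limit in either of two replicates at 10 µM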;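 also: this counterscreen used the strain with wild-type TIM10; 0% = yeast with DMSO and 100% = medium wells lacking yeast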
* = called active by the depositor; / = no result shown.

SMILES | tim10-1 inh | tim23-1 inh | TIM10 inh | Mdm2 MdmX PPI | MPTP inh | tim10-1 confirm | others
O=C(Nc1cccc2ccccc12)c1nn(C23CC4CC(CC(C4)C2)C3)cc1[N+](=O)[O-] | 40* | 48 | 41* | 9 | 0 | 32* | tim10 confirm=14
COc1ccc(C(=O)Nc2ccc3c4c(cccc24)CC3)cc1 | 44* | 48 | 23 | -12 | 0 | 30*
CCOc1ccc(C2NC(=O)c3ccccc3O2)cc1 (stereo unspecified) | 16 | 21 | 30 | 7 | -4 | /
COC(=O)C1CCN(C(=O)c2sc3nc(-c4ccccc4)cn3c2C)CC1 | 48* | 40 | 43* | -20 | 1 | 38* | tim10 confirm=26
COCCN(C(=O)COC(=O)c1ccc(-c2ccccc2)cc1)c1c(N)n(Cc2ccccc2)c(=O)[nH]c1=O | / | / | / | / | 0 | /
COc1ccc2c(ccc[n+]2CC(=O)c2ccccc2)c1 | 15 | -6 | 1 | 4 | 0 | /
O=C(CC12CC3CC(CC(C3)C1)C2)NCC(=O)OCc1cc(=O)oc2ccc3ccccc3c12 | 41* | 9 | 44* | -42 | 14 | 26 | tim10 confirm=26
CC(=O)Nc1cc(C(F)(F)F)ccc1OCCOc1ccccc1 | 47* | 42 | 6 | 7 | 8 | 25
O=C(N/N=C/c1cccc([N+](=O)[O-])c1)c1cccs1 | 6 | 11 | 17 | -2 | 4 | /
CCc1ccc(NC(=S)N2CCCCCCC2)cc1 | 42* | 29 | 41* | -25 | 0 | 31 | tim10 confirm=17
O=C(Cn1c2ccc(F)cc2c2nc3n(c(=O)c21)CCS3)Nc1ccccc1F | 51* | 17 | 52* | 18 | / | 44* | tim10 confirm=42*
COC(=O)c1ccc(/C=C/c2ccc3cccc(OC)c3n2)cc1 | 28 | 28 | 6 | 31 | -1 | /
O=[N+]([O-])c1cccnc1N1CCC(c2cc(-c3cccc(C(F)(F)F)c3)n[nH]2)CC1 | 43* | -4 | 52* | 46 | 1 | 30* | tim10 confirm=-17
CCCNC(=O)C12CCC(C)(c3nc4cc(C)c(C)cc4nc31)C2(C)C (stereo unspecified) | 42* | 41 | 22 | 8 | -2 | 26
Oc1ccc(C[C@@H]2CNC(=S)N2CCCCC2CCCCC2)cc1 | 53* | 38 | 40* | -17 | 2 | 25 | tim10 confirm=18
Cc1ccc2cccc(NC(=S)NC(=O)c3ccccc3)c2n1 | 43* | 17 | 42* | -1 | -1 | 31* | tim10 confirm=43*
Cc1ccc(C(O)c2ncc(-c3cccc4ccccc34)[nH]2)c(C)c1 (stereo unspecified) | / | / | / | / | 1 | /
Cc1[nH]c2ccc(-c3nnc(SCC(=O)c4ccccc4F)o3)cc2c1C | 37 | 16 | 30 | 37 | 1 | /
CC12CC3CC(C)(C1)CC(C(=O)NC1=NCCS1)(C3)C2 | 46* | 41 | 49* | -7 | -2 | 28 | tim10 confirm=35*
CC(C)[C@H](NC(=O)OC(C)(C)C)c1nnc(S(=O)(=O)Cc2c(F)cccc2Cl)o1 | 61* | 36 | 71* | 30 | -4 | 64* | tim10 confirm=64*
CC(C)NC(=O)N1Cc2cc(C(=O)NC3CCC3)nc(-c3cccc(-c4cncnc4)c3)c2[C@H]1CCO | / | / | / | / | -1 | /
CC(C)OC(=O)N(C)C[C@@H]1OCc2cnnn2CCCC(=O)N([C@H](C)CO)C[C@H]1C | / | / | / | / | -1 | /
O=C(COc1ccc(-n2ccnc2)cc1)Nc1cccc(F)c1 | 8 | -5 | 0 | 20 | 20 | /
CCC(C(=O)NC1CCCC1)n1c(C2CCCC2)nc2ccccc21 (stereo unspecified) | / | / | / | / | 5 | /
Cc1ccc(NC2CCCN(C(=O)c3cc(C(C)C)nn3C)C2)cc1C (stereo unspecified) | / | / | / | / | -1 | /
COc1ccc(NC(=S)c2ccc3ccccc3n2)cc1 | 56* | 40 | 16 | -69 | -1 | 10
CCOC(=O)C1CCN(S(=O)(=O)c2cccc(-c3cn4cccc(C)c4n3)c2)CC1 | 55* | 39 | 50* | 2 | 0 | 21 | tim10 confirm=-29
